Screening results from PubChem BioAssay.
HSF-1 act = increases HSF-1 driven luciferase reporter signal. activation, % at 9 µM. NIH3T3-HGL HSF-1 luciferase reporter, MG132, 8 h; 100% = twice DMSO control signal. 300,000 tested, 1.7% active;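 active = mean replicate activation of at least 50% with a set share of replicates each reaching 50%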;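 also: 0% = median of the neutral control wells and 100% = twice that signal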
AHR activator = activators of human aryl hydrocarbon receptor; P35869; AHR-responsive luciferase reporter cells, luminescence; activation, % at 5 µM; 320,000 tested, 2.5% active; in the data active = activation above about 47%;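 also: 0% = vehicle wells and 100% = reference agonist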
DAX1 inh = inhibitors of human orphan nuclear receptor DAX1 (NR0B1). P51843. inhibition, % at 6.75 µM. HEK293 Gal4-DAX1 luciferase reporter, luminescence. AID 504766. 340,000 tested, 0.99% active;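 active = inhibition above the mean over all tested compounds plus 3 SD, cut at about 4.2% in these data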;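 also: 0% = DAX1-transfected cells with DMSO and 100% = empty-vector control cells with DMSO; inhibition shows as a rise in luminescence from relieved DAX1 repression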
Target sequence (P51843 207-470 limits assumed): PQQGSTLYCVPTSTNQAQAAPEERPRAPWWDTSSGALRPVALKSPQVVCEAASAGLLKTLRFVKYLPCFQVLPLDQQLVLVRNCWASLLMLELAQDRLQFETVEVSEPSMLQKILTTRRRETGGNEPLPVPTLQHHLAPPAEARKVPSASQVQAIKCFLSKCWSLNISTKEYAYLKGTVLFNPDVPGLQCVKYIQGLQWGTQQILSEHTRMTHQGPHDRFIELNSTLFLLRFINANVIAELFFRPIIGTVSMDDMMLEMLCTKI
HSF1 inh = HSF1 inhibition; NIH3T3-HGL HSE-luciferase, MG132-induced, luminescence 8 h; active compounds read low; activity change, negative = inhibition, % at 7.5 µM (by protocol); 300,000 tested, 0.77% active;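 active = more than half of replicate wells show activity change below -50%, luminescence cut by over half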;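 also: luciferase reports HSF-1 transcriptional activity via heat shock element; 0% = median of DMSO wells and -100% = zero luminescence signal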
FXN GAA850 act = activators of GAA850 frataxin (FXN) promoter. AID 540364. HEK293 lucGAA850 FXN promoter luciferase reporter, 24 h; percent of 10 µM SAHA response. 360,000 tested, 0.56% active. activation, % at 6 µM;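 active = activation above the average of all compounds screened plus 3 SD, cutoff fixed separately per campaign, cut at about 7.5% in these data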;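 also: 0% = DMSO wells and 100% = 10 µM SAHA wells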
HSP90 refold inh = HSP90 refolding inhibition in rabbit reticulocyte lysate. luciferase refolding luminescence, 3 h. inhibition, % at 5.6 µM. 290,000 tested, 0.91% active;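 active = inhibition above the screen-wide mean plus 3 SD, computed separately per campaign, cut at about 16% in these data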;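 also: 0% = DMSO wells and 100% = 60 µM geldanamycin wells; inhibitors lower the luminescence because luciferase stays unfolded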
* hit, by the source's call; ? = inconclusive; . = not tested or not shown. Most compounds without a hit are left out; they make up all but 5.9% or so of the library.

SMILES	HSF-1 act	AHR activator	DAX1 inh	HSF1 inh	FXN GAA850 act	HSP90 refold inh
Cc1ccc2nsnc2c1NS(=O)(=O)c1c(C)ccc2nsnc12	-3	2	2	-8	1	1
CCc1ccccc1N(CC(=O)NC1CCCCC1)C(=O)CCCC(=O)Nc1ccccn1	18	2	2	7	-1	-3
Cn1cccc1C(=O)OCc1csc(-c2ccccc2)n1	63*	40	2	15	1	7
CC(CC1C(C#N)=C(N)SC(N)=C1C#N)c1ccccc1 (stereo not given)	.	27	-1	.	-2	4
COc1cc2c(cc1OC)/C(=C/c1ccc(Cl)cc1)C(=O)OC2	44	59*	0	28	3	3
C=CCCC(=O)Nc1nc(C)c(-c2csc(Nc3cc(Cl)ccc3OC)n2)s1	-31	72*	1	-12	-1	3
N/C(=N\OC(=O)c1ccccc1Br)c1cccc([N+](=O)[O-])c1	27	19	3	9	5	5
COc1cc(/C=N/NC(N)=S)cc(Br)c1OCc1ccccc1F	-22	54*	-2	-15	-2	3
COc1ccc(/C=N/NC(=O)c2nn(-c3ccc(Cl)cc3)c(=O)c3c(N)scc23)cc1	36	0	1	6	5	5
O=C(Nc1cccc(F)c1)N1CCC(c2ccccc2)CC1	24	3	0	0	3	-4
CCOC(=O)Cc1csc(NC(=O)c2c(O)c3ccccc3n(CC(C)C)c2=O)n1	56*	-2	0	14	1	3
COCCCn1c(=NC(=O)c2ccncc2)c(C#N)cc2c(=O)n3cccc(C)c3nc21	-6	59*	1	-1	-3	6
Cc1cccc(NC(=O)c2cc(-c3cc(C)cc(C)c3O)n[nH]2)c1	33	66*	-1	27	0	-6
CN(C(=O)c1cc2c(cc1Br)OCO2)c1cccc2ccccc12	.	.	1	.	0	.
CCCCOc1ccc(-n2nc(C)cc2C)nn1	13	5	4.7*	17	5	-4
COc1ccc(NC(=S)c2ccc3ccccc3n2)cc1	1	46	3	6	2	2
CC(=O)N(c1ccccc1)c1nnc(-c2cnc(C)cn2)s1	54*	-1	3	18	6	1
O=C(COc1ccc(C(=O)c2ccccc2)cc1)Nc1ncccc1O	-4	16	0	3	0	-2
CN(CC(=O)Nc1ccc(Cl)cc1)C(=O)c1ccc(S(=O)(=O)Nc2ccccc2)cc1	-4	3	0	-2	-2	.
CSCc1ccc(C(=O)OCc2nc3ccccc3s2)o1	.	21	1	.	3	.
NC1=NC2(CCCCC2)N=C(Nc2ccc(F)cc2F)N1	20	0	1	-1	-1	-6
COc1ccccc1C(=O)NCC(=O)Nc1ccc2c(c1)CCC2	.	70*	1	.	2	.
Cc1ccc(CSCC(=O)Nc2ccc(F)cc2)cc1	22	68*	0	7	2	-1
O=C1c2ccccc2C(=O)N1Cc1ccccc1F	-6	-2	-1	-2	3	-1
CCOc1ccccc1NC(=O)CN(c1ccc(Cl)cc1)S(C)(=O)=O	3	2	1	1	1	-3
SMILES	HSF-1 act	AHR activator	DAX1 inh	HSF1 inh	FXN GAA850 act	HSP90 refold inh
COc1cccc(NC(=O)c2cc([N+](=O)[O-])ccc2NC(=O)CNCC2CCCO2)c1 (stereo not given)	12	48*	0	14	-1	3
CN1CCN(CCCNC(=O)c2ccc3c(Cl)c4c(nc3c2)CCCC4)CC1	4	-2	1	15	2	-1
O=C(NCc1csc(-c2cccs2)n1)c1cccc(Cl)c1	.	8	4.4*	.	0	0
CS(=O)(=O)N1CCN(Cc2cc(=O)n3ccsc3n2)CC1	19	0	5.2*	-5	1	-3
CCN(CC)S(=O)(=O)c1ccc(N2CCN(C)CC2)c(NC(=O)CN2C(=O)NC3(CCCCC3)C2=O)c1	.	.	-1	.	-3	.
Cc1cc(C(=O)N2CCC2(C)C(=O)Nc2cccc3ccccc23)nn1C (stereo not given)	.	.	.	.	0	.
O=C(/C=C\Nc1cccc(F)c1)c1cccs1	22	37	3	6	5	0
Cc1ccc2nc(SCC(=O)NCc3ccco3)[nH]c2c1	19	77*	0	-4	1	1
CCOc1ccc2nc(N/C(N)=N/C(=S)Nc3ccc(OC)cc3)nc(C)c2c1	-4	64*	0	1	-1	0
O=C(Nc1cccc(-c2ccc(N3CCCCC3)nn2)c1)C(F)(F)F	-54	-8	-2	?	-6	7
Cc1cccc(-c2cccc(NC(=O)C3CCCN(C(=O)c4csc(C)n4)C3)c2)c1 (stereo not given)	60*	10	-2	38	-6	-3
Cn1c(=O)cc(OCCCC(=O)NC2CCCC2)c2ccccc21	56*	33	2	23	5	-3
CCC(=O)Nc1ccc(-c2nn3c(C)nnc3s2)cc1C	6	54*	0	2	2	1
Nc1cc(Nc2ccc(Br)cc2)nc(N)n1	-9	62*	2	-5	5	5
Cc1ccc(S(=O)(=O)N2C[C@@H](C)[C@]3(C2)[C@H](O)[C@H](OC(=O)Nc2cccs2)C[C@H]2C(=O)N(c4ccccc4)C(=O)[C@H]23)cc1	.	.	0	.	-3	.
Cc1ccc2nc3ccc(N4CCCCCCC4)nn3c(=O)c2c1	23	-3	2	14	1	-4
O=C1OC(COCC#Cc2ccccc2)CN1c1ccccc1 (stereo not given)	.	.	0	.	-2	.
COc1cc(/C=C2\C(=O)N(c3ccccc3)N=C2C)ccc1Oc1ccc([N+](=O)[O-])cc1[N+](=O)[O-]	.	8	-1	.	4	3
O=C(O)c1ccccc1OCc1nc2ccccc2s1	29	26	3	12	1	3
O=C(NCCNc1ccnc2cc(Cl)ccc12)c1ccccc1F	-83	2	-5	-79*	-3	-5
Cc1cccc(Nc2ccncc2S(=O)(=O)NC(=O)NC(C)C)c1	-56	-1	2	-43	6	-1
CC(C)Cn1c(=O)c(C(=O)Nc2ccccc2S(N)(=O)=O)c(O)c2ccccc21	5	-2	2	2	0	4
Cc1cc(=O)[nH]c(NC(=O)Cc2ccccc2)n1	.	.	0	.	1	.
O=C(CN1C(=O)c2ccccc2S1(=O)=O)NC1CCCCCC1	-1	3	6.2*	-1	2	-6
CCOC(=O)C(C)Oc1cccc2c(=O)n(CC(=O)Nc3cccc(OC)c3)ccc12 (stereo not given)	13	2	0	4	-1	-1
O=C(Nc1cccs1)Nc1ccc(Br)cc1F	60*	31	-1	36	0	-4
COc1ccc([C@@H]2[C@@H]3C(=O)N(C(C)(C)C)C(=O)[C@@H]3[C@]3(Cc4ccc(Cl)cc4)C(=O)N(c4ccc(OC)cc4)C(=O)N23)cc1	11	1	3	1	0	.
